This excerpt belongs to a sample that is enriched for hits.
NOMO-1 viab = STK33 inhibitor candidate reducing NOMO-1 cell viability | NOMO-1 AML viability, CellTiter-Glo luminescence, 72 h | inhibition, % (test concentration not listed) | 37,000 tested, 7.5% active | AID 2330; in the data active = inhibition above about 80%
ROS inducer = inducers of reactive oxygen species in cancer cells; U2OS ROS induction, H2DCF-DA fluorescence; ROS induction (% of piperlongumine), % at 10 µM; 46,000 tested, 2% active; AID 624156; in the data active = ROS induction above about 79%, passing the limit was not always enough
Numbers stand for hits; – = inactive; ? = inconclusive; · = no result given.

SMILES | NOMO-1 viab | ROS inducer
C[C@H]1CN([C@@H](C)CO)C(=O)c2cc(NS(=O)(=O)c3ccc(Cl)cc3)ccc2O[C@@H]1CN(C)C(=O)Nc1ccc2c(c1)OCO2 | – | –
Cc1c2c(nc3c(C(=O)NC4CCCC(C)C4C)cnn13)CCCC2 (stereo not drawn) | · | 89.5
CS(=O)(=O)N(CC(=O)Nc1ccccc1Br)c1ccc(Oc2ccccc2)cc1 | – | –
C[C@@H]1CN([C@H](C)CO)C(=O)Cc2cc(NC(=O)Nc3ccc(C(F)(F)F)cc3)ccc2O[C@@H]1CN(C)Cc1ccc(C(=O)O)cc1 | – | –
Cc1ccc2c(c1)C(O)(CC(=O)c1ccccc1[N+](=O)[O-])C(=O)N2 (stereo not drawn) | – | ·
C[C@H]1CN([C@@H](C)CO)C(=O)c2cccc(NC(=O)c3nc4ccccc4s3)c2O[C@H]1CN(C)Cc1ccc(C(F)(F)F)cc1 | – | –
CCOC(=O)c1c(CN2CCCCC2)n(-c2ccccc2)c2cc(Br)c(OC)cc12 | – | 121
C[C@H](CO)N1C[C@H](C)[C@H](CN(C)Cc2ccncc2)Oc2ccc(NC(=O)NC3CCCCC3)cc2C1=O | 105 | –
CSc1cccc(NC(=O)CSc2nnc(-c3cccc(C)c3)n2-c2ccccc2)c1 | – | –
C[C@H](CO)N1C[C@H](C)[C@H](CN(C)S(=O)(=O)c2cccs2)Oc2c(NC(=O)Nc3ccc(C(F)(F)F)cc3)cccc2C1=O | 92.0 | –
C[C@H](CO)N1C[C@H](C)[C@@H](CN(C)S(=O)(=O)c2cn(C)cn2)Oc2ccc(NC(=O)c3ccncc3)cc2C1=O | – | –
C[C@H]1CN([C@@H](C)CO)C(=O)c2cc(NC(=O)Cn3cnnn3)ccc2O[C@@H]1CN(C)Cc1ccc2c(c1)OCO2 | – | –
COc1ccc(CCNc2cc(C)c3cccc(OC)c3n2)cc1OC | – | ·
C[C@H](CO)N1C[C@H](C)[C@H](CN(C)CC2CCCCC2)Oc2ccc(NC(=O)Nc3ccccc3)cc2CC1=O | 106 | –
Cc1ccc(S(=O)(=O)N2Cc3ccccc3C(C)CC23CCCCC3)cc1 (stereo not drawn) | 88 | –
Cc1noc(C)c1S(=O)(=O)Nc1ccc2c(c1)CC(=O)N([C@H](C)CO)C[C@@H](C)[C@@H](CN(C)S(=O)(=O)c1cn(C)cn1)O2 | – | –
C[C@H]1CN([C@@H](C)CO)C(=O)Cc2cc(NC(=O)CCN3CCOCC3)ccc2O[C@@H]1CN(C)S(=O)(=O)c1cccs1 | – | –
C[C@@H]1CN([C@H](C)CO)C(=O)Cc2cc(NS(=O)(=O)c3ccccc3)ccc2O[C@H]1CN(C)Cc1ccc(-c2ccccc2)cc1 | ? | –
CC(Oc1ccc(Cl)cc1Cl)C(=O)Nc1cccc(NC(=O)c2ccc(Cl)cc2Cl)c1 (stereo not drawn) | – | –
O=C(NCc1cccc2ccccc12)C(c1ccccc1)c1ccccc1 | · | –
C[C@@H]1CCCCO[C@H](CN(C)C(=O)Nc2ccc(C(F)(F)F)cc2)[C@@H](C)CN([C@H](C)CO)C(=O)c2cc(NC(=O)CCC(F)(F)F)ccc2O1 | – | –
Cc1ccc2nc(-c3ccncc3)cc(-c3ccccc3)c2c1 | · | 88.5
O=C(Nc1cccc2ccccc12)C1CCCN1S(=O)(=O)c1ccccc1 (stereo not drawn) | – | –
O=C(CSc1nnnn1-c1ccccc1F)N1c2ccccc2Sc2ccc(Cl)cc21 | · | –
C[C@@H]1CN([C@@H](C)CO)C(=O)c2cc(N(C)C)ccc2O[C@H]1CN(C)Cc1ccc(Oc2ccccc2)cc1 | – | –
SMILES | NOMO-1 viab | ROS inducer
Cc1cccc(NC(=O)c2ccc(OC(C)C(=O)Nc3ccc(Br)cc3)cc2)c1C (stereo not drawn) | 115 | –
C[C@@H]1CN([C@H](C)CO)C(=O)Cc2cc(NC(=O)Nc3cccc4ccccc34)ccc2O[C@@H]1CN(C)Cc1ccncc1 | – | –
O=C(c1ccc(Oc2ccccc2)cc1)c1coc2ccc(O)cc12 | 139 | –
Cc1ccc(OCC(=O)Nc2cc(Cl)ccc2N2CCOCC2)c(C)c1 | – | –
Cc1noc(C)c1NC(=O)Nc1ccc2c(c1)CC(=O)N([C@H](C)CO)C[C@@H](C)[C@H](CN(C)S(C)(=O)=O)O2 | – | –
Cc1ccc(S(=O)(=O)N(C)C[C@H]2Oc3ccc(NC(=O)Nc4ccc5c(c4)OCO5)cc3C(=O)N([C@@H](C)CO)C[C@@H]2C)cc1 | – | –
CC1CCC2(NC1)OC1CC3C4CC=C5CC(O[C@@H]6O[C@H](CO)[C@@H](O[C@@H]7O[C@@H](C)[C@H](O)[C@@H](O)[C@H]7O)[C@H](O)[C@H]6O)CCC5(C)C4CCC3(C)C1C2C (stereo partly drawn) | – | –
C[C@H](CO)N1C[C@H](C)[C@H](CN(C)Cc2ccc(Oc3ccccc3)cc2)Oc2c(NC(=O)c3nc4ccccc4s3)cccc2C1=O | – | –
c1ccc2c(CSc3nc4ccccc4s3)cccc2c1 | · | –
Cc1ccc(C(=O)c2oc3ccccc3c2NC(=O)c2cc3ccccc3oc2=O)cc1F | 112.2 | –
C[C@@H]1CN([C@H](C)CO)C(=O)Cc2cc(N(C)C)ccc2O[C@@H]1CN(C)C(=O)NC1CCCCC1 | – | 108
C[C@H](CO)N1C[C@H](C)[C@H](CN(C)S(=O)(=O)c2ccc(Cl)cc2)Oc2ccc(NS(C)(=O)=O)cc2CC1=O | – | –
CSC(SC)=C(C#N)C(=O)c1cccc(C(F)(F)F)c1 | 122.7 | –
Cc1noc(C)c1NC(=O)N(C)C[C@H]1Oc2ccc(NC(=O)Nc3ccc(F)cc3)cc2C(=O)N([C@@H](C)CO)C[C@@H]1C | – | –
COC(=O)[C@]1(Cc2ccccc2CN=[N+]=[N-])N=C(c2ccc(OCCCO)cc2)O[C@@H]1c1ccccc1 | · | –
c1ccc2[nH]c(SCCSc3nc4ccccc4[nH]3)nc2c1 | 83.3 | –
C[C@H](CO)N1C[C@H](C)[C@H](CN(C)Cc2ccc(C(=O)O)cc2)Oc2c(NC(=O)Nc3ccc(F)cc3)cccc2C1=O | – | –
C[C@@H]1CN([C@H](C)CO)C(=O)Cc2cc(NC(=O)Cc3ccccc3)ccc2O[C@H]1CN(C)CC1CCCCC1 | – | 79

Screening data as filed in PubChem BioAssay.
